Luc counter: counter-screen: inhibitors of Kinase-Glo firefly luciferase | Q27757 | Kinase-Glo luciferase, ATP luminescence, 8 min | Potency, µM (top dose mostly 38.3 µM), for inactives: at the highest dose activity change, negative = inhibition, usual class: inhibitors | hit rate 0.28% among 200,000; note: % is set by controls: 0 for no effect and ±100 for the full control effect; nearly all actives have a fitted effect of over 60% in size
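Compound is pinned into ATP-containing buffer (10 uM ATP, imidazole pH 7.2, 7 mM MgCl2). Kinase-Glo luciferase reagent is then added. Light output is recorded following an 8-min room-temperature incubation.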
NPC1 prom act: activates the NPC1 promoter; Huh7 NPC1 promoter luciferase reporter, 24 h; Potency, µM (highest dose often 9.22 µM), for the others: at the highest dose activation, hits mostly activators; hit rate 2.4% among 320,000; AID 485313; note: % of control where 0% means no effect; nearly all actives have a fitted effect of over 60% in size
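Quantitative HTS used a cell-based reporter: Huh7 cells stably bearing the NPC1 promoter upstream of luciferase were treated with compounds for 24 h, and promoter activation was read as luminescence.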
FLuc modulator: firefly luciferase modulation, counter-screen for miR-21 project. P08659. purified FLuc, Km substrates, luminescence inhibition. Potency, µM (top dose mostly 57.5 µM), for the others: at the top dose activity change, negative = inhibition, hits mostly inhibitors. hit rate 6.9% among 360,000;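 note: plate controls were vehicle for no effect and reference inhibitor for full effect; nearly all actives have a fitted effect of over 55% in size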
Target sequence (P08659 whole entry, looked up): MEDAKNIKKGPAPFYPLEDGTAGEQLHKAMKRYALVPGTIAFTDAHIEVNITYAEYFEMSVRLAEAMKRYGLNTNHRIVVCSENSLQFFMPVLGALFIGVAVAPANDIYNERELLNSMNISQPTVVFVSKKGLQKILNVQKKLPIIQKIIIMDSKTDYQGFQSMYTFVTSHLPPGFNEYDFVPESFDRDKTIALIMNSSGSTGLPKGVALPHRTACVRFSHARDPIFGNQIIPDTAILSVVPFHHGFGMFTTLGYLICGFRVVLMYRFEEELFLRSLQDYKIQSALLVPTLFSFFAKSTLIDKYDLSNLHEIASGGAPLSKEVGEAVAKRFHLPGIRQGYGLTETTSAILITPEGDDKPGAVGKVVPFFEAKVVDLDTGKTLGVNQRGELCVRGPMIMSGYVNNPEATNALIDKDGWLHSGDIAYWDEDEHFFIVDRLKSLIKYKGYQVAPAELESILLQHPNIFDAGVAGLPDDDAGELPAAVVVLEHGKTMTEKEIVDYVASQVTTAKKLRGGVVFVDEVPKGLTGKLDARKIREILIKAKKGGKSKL
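Purified P. pyralis luciferase, 10 nM final, with Km-level 10 uM D-luciferin and 10 uM ATP in 50 mM Tris acetate pH 7.5, 10 mM Mg acetate, 0.01% Tween-20, 0.05% BSA; 6-point qHTS titration about 60 µM downward; luminescence read.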
ELG1 genotox: genotoxicity induction in ELG1-luciferase HEK293T cells | Potency, µM (highest dose often 46 µM), for inactives: at the highest dose activity change, positive = activation, actives largely listed as activators | hit rate 1.3% among 330,000 | HEK293T ELG1-luciferase reporter, luminescence, 16 h; note: % of control where 0% means no effect; nearly all actives have a fitted effect of over 60% in size
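Reporter readout depends on ELG1 protein level, which increases with genetic stress. After 16 hr compound exposure at 37 °C, luciferase activity was quantified using ONE-Glo.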
SMN2 splice up: SMN2 splice variant enhancement. HEK293 SMN2-luciferase splicing reporter, luminescence, 30-36 h. Potency, µM (highest dose often 46.1 µM), without a hit: at the highest dose activity change, positive = activation, most hits filed as activators. hit rate 2.8% among 210,000. AID 1458; note: % of control where 0% means no effect; nearly all actives have a fitted effect of over 55% in size
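HEK293 cells carry an SMN2 […]–luciferase reporter in which exon 7 inclusion puts luciferase in frame. Cells were plated 10-12 h before compound addition, then incubated 30-36 h at 37C. ONE-Glo luminescence was read; sodium butyrate at 4.5 mM final served as control.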
Rab9 promoter act: activators of Rab9 promoter. Potency, µM (titrated, usually from 9.22 µM), without a hit: at the highest dose activation, negative = inhibition, hits mostly activators. hit rate 2.8% among 320,000. Huh7 Rab9 promoter-luciferase reporter, luminescence, 24 h. AID 485297; note: % of control where 0% means no effect; nearly all actives have a fitted effect of over 60% in size
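Luciferase signal after 10 min detection reagent at ambient indicates Rab9 promoter upregulation; stably transfected Huh7 cells were treated 24 h with compound in DMSO at 37 °C, 5% CO2.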
* marks the source's active call; other numbers are inactive results; ? = inconclusive; / = not tested or not shown. A selection: hits, their analogues and other compounds. The true share with any hit is near 7.5%. Calls come from the whole dose curve; as a rule, active = well fitted curve in the direction sought with a large enough effect; inconclusive = small, poorly fitted or top-dose-only effect, or another doubt; inactive = no such curve, though single readings can be large; an effect the other way counts as inactive or inconclusive. Potency is the fitted concentration of half-maximal effect.

SMILES | Luc counter | NPC1 prom act | FLuc modulator | ELG1 genotox | SMN2 splice up | Rab9 promoter act
CCc1ccc(OCC(=O)Nc2cccc3nsnc23)cc1 | -2% | -2% | 17µM* | 3% | -3% | -6%
O=C(CNc1cccc(S(=O)(=O)N2CCOCC2)c1)N1CCc2ccccc21 | / | 5% | -27% | 7% | / | 0%
CN1CCN(c2ccc(NC(=O)c3ccc4c(c3)OCO4)cc2)CC1 | -5% | 2.5µM* | 11µM* | ? | ? | 1.8µM*
COc1ccccc1-n1cnc2cc(NC(C)=O)ccc21 | -1% | -1% | 1% | 11% | 17% | 1%
CC1Cc2ccccc2N1S(=O)(=O)c1nnc(NC(=O)c2cccc(F)c2)s1 (stereo unspecified) | / | / | 1% | / | / | /
CCCCOc1ccc(C(=O)Nc2ccncc2)cc1 | -3% | -18% | ? | 13µM* | -112% | -26%
COc1ccc(S(=O)(=O)c2c(SC)nn(CC(=O)Nc3cccc(C)c3C)c2N)cc1 | / | / | -6% | / | / | /
CCc1ccc(OCc2nc(-c3ccc(OC)cc3)no2)c(Br)c1 | / | / | -19% | / | / | /
CCOc1ccccc1CNC(=O)c1ccc2nc(N3CCC(C)CC3)sc2c1 | / | / | ? | / | -3% | /
O=C(O)CCC(=O)N1N=C(c2ccccc2)CC1c1ccc2nccnc2c1 (stereo unspecified) | -1% | -1% | -2% | 3% | 4% | 2%
CCc1ccc(NC(=O)c2ccc3c(O)c(S(=O)(=O)c4ccc(Cl)cc4)c(=O)[nH]c3c2)cc1 | / | / | 7.6µM* | / | / | /
CCCCC(=O)Nc1cccc(C(=O)Nc2ccccc2C(=O)O)c1 | -4% | -2% | 17µM* | -4% | / | 4%
Cn1c(-c2ccc(Br)o2)nc2cc(Br)ccc21 | -27% | 1.4µM* | 1.9µM* | ? | 14µM* | 1.1µM*
COCCCNc1ncnc2sc3c(c12)CCC(C)C3 (stereo unspecified) | -4% | -2% | ? | -1% | -22% | 0%
c1ccc(CSc2ncn(-c3ccccc3)n2)cc1 | -4% | 3.2µM* | 4.8µM* | 4.1µM* | 14µM* | 2.2µM*
Cc1ccc(-c2nc(S(=O)(=O)c3ccc(C)cc3)c(N(C)C)o2)cc1 | / | ? | 2% | -1% | / | 2%
O=c1[nH]cnc2sc(-c3ccccc3)cc12 | -7% | 20% | 15µM* | 19% | 16% | ?
O=C(Nc1ccc2c(c1)nc1n2CCSC1)c1ccco1 | 10µM* | 0.32µM* | 2.7µM* | ? | -14% | 0.45µM*
O=C(NCc1cccc(F)c1)c1ccc2nc(N3CCCCC3)sc2c1 | / | / | -14% | / | ? | /
CCSc1nc(N)c2c(C)c(C)sc2n1 | 1% | 2% | ? | 9% | 17% | 2%
Cc1ccc(NC(=O)COC(=O)c2c(C)nn(-c3ccccc3)c2C)cc1 | / | 0% | -2% | 2% | / | -6%
Cc1ccc2nc(-c3ccncc3)cc(C(=O)N3CCOCC3)c2c1 | / | -3% | -2% | -3% | / | -1%
C/C(=N\N=C(/N)c1nonc1N)c1ccc2c(c1)OCO2 | / | 0.63µM* | 2.7µM* | ? | / | 0.89µM*
COc1ccc(-c2coc3cc(OC(C)=O)cc(OC(C)=O)c3c2=O)cc1 | -2% | / | / | / | 8.9µM* | /
O=C(COc1ccc(S(=O)(=O)NCc2ccccc2)cc1Cl)NCc1ccncc1 | / | -1% | -2% | -3% | / | ?
SMILES | Luc counter | NPC1 prom act | FLuc modulator | ELG1 genotox | SMN2 splice up | Rab9 promoter act
COc1ccc(/C=C2\SC(=Nc3ccccc3OC)NC2=O)cc1 | / | -26% | 5.4µM* | -1% | / | 4%
Cc1ccc(-c2nn3c(C)nnc3c3ccccc23)cc1S(=O)(=O)N(C)CCO | 1% | -3% | 1% | 18µM* | ? | -1%
CCOC(=O)/C(C#N)=C\c1cc(C)n(-c2ccccc2)c1C | -3% | 1.6µM* | 0.43µM* | ? | -66% | 1.8µM*
Cc1ccc(N=Cc2cccc(O)c2O)c(C)c1 | -15% | 1% | ? | -2% | 21% | 9%
COc1cccc(/C=N/Nc2nc(Nc3ccccc3)nc(-n3nc(C)cc3C)n2)c1O | -5% | -3% | 6µM* | -25% | -8% | -39%
O=C(NC(=S)Nc1ccc2cn[nH]c2c1)c1ccccc1 | -1% | 3.5µM* | 19µM* | 3% | 18µM* | 4.5µM*
COCCOC(=O)c1c(C)oc2ccc(OC(=O)c3ccco3)cc12 | 2% | -4% | 24µM* | 7% | 8% | -2%
CCCOc1ccc(-c2nn(-c3ccccc3)cc2C2NC(=O)NC(C)=C2C(=O)OC)cc1C (stereo unspecified) | / | / | ? | / | 0% | /
COC(=O)Cc1c(C)c2ccc(OC(=O)c3ccco3)cc2oc1=O | -1% | 0% | 17µM* | 4% | -4% | 1%
Cc1ccnc(NC(=O)c2ccc(Br)s2)c1 | / | 1.1µM* | 2.7µM* | ? | / | 1.6µM*
COc1ccccc1C(=O)Nc1ccc(N2CCN(S(C)(=O)=O)CC2)cc1 | -11% | 25% | ? | 9.2µM* | ? | ?
COc1ccc(OC)c(NC(=O)N2CCC3(CC2)Oc2ccccc2C(=O)N3Cc2ccccc2F)c1 | / | / | -4% | / | -17% | /
CCn1nc(C)c(CCN(C)C(=O)Nc2cc(C)cc(C)c2)c1C | / | / | 4% | / | / | /
CCOC(=O)c1sc(NC(=O)CSc2ncn(-c3ccccc3)n2)nc1C | 3% | -1% | 1% | 0% | -2% | 0%
Cc1ccc2c(c1)N(C(=O)N1CCC(C(=O)NCc3cccc(Br)c3)CC1)CCO2 | / | / | -18% | / | / | /
O=C(Cc1ccccc1)NCCc1csc2nc(-c3ccc(Cl)cc3)nn12 | / | / | -6% | / | / | /
CCN(CC)c1ccc(C=Nc2cc(C)ccc2C)c(O)c1 | -7% | 2% | 1.7µM* | 7% | ? | 1%
Oc1c(C=Nc2cccc3cccnc23)sc2ccccc12 | 10µM* | -4% | 0.38µM* | 3.3µM* | -6% | -20%
O=C(NCC1CCCO1)c1cc2ccccc2o1 (stereo unspecified) | / | 23% | ? | ? | / | ?
O=C(COC(=O)c1c2c(nc3ccccc13)CCCCC2)c1ccc(Cl)s1 | 3% | 1% | 13µM* | -9% | 1% | 13%
COc1ccc(C(=O)NNc2ncnc3c2cnn3-c2ccccc2)cc1 | / | / | -9% | / | / | /
COc1ccccc1-n1cc(-c2ccccc2)[nH]c1=S | / | -4% | 0% | 0% | / | 2%
COc1cc(-c2nc(-c3ccc(NC(=O)c4ccc5c(c4)OCO5)cc3)no2)cc(OC)c1OC | -9% | 2% | ? | 13µM* | 73% | -1%
O=S(=O)(N/N=C\c1ccc2c(c1)OCO2)c1ccc(F)cc1 | / | 0% | -11% | -5% | / | 3%
O=C(CCc1cn(Cc2ccccc2F)c2ccccc12)NCc1ccc(Cl)cc1 | / | / | -5% | / | / | /
Cc1ccccc1NC(=S)N/N=C/c1ccc(O)cc1O | / | ? | 2.4µM* | ? | / | 26%
CC(=O)Nc1cc2nn(-c3ccccc3)nc2cc1Cl | -3% | 0.56µM* | 1.5µM* | 1.3µM* | 11µM* | 0.5µM*
